# In PubChem BioAssay (EPA / NIEHS):
# Inconclusive results are not listed. Active and inactive are the calls of the source. The calls were made as follows: active = hit-call score of the fitted dose curve at least 0.9, where 1 is the maximum; inconclusive = response in the unintended direction; inactive = score below 0.9.
# Tests used:
# [1] = biological target: human Dopamine Receptor D4.4 (DRD4.4), DRD4 (gene 1815) (UniProt P21917); assay: NVS_GPCR_hDRD4.4: NovaScreen (NVS) G Protein-Coupled Receptor Assay for human Dopamine Receptor D4.4 (DRD4.4) (AID 2283264)
# Sequence of human Dopamine Receptor D4.4 (DRD4.4), DRD4 (gene 1815) (P21917 whole entry, looked up): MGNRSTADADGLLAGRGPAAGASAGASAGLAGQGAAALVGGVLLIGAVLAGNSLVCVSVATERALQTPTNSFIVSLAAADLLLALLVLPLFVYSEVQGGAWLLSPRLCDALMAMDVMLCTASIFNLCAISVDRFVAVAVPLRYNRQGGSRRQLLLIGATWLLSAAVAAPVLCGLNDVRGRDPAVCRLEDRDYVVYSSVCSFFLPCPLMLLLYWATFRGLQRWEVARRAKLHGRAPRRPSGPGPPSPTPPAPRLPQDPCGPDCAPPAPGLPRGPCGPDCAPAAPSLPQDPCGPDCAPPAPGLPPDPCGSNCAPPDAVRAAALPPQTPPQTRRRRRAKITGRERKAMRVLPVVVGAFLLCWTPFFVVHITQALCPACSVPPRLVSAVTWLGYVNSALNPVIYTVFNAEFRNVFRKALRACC
# Outline: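 Filter-binding assay with a tritiated or iodinated ligand, cell-free receptor prepared from CHO, 1 hour. Loss of bound radioactivity versus DMSO; single 25 uM duplicate screen, then concentration-response for actives.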
# [2] = biological target: human Histamine 1 Receptor (H1), HRH1 (gene 3269) (UniProt P35367); assay: NVS_GPCR_hH1: NovaScreen (NVS) G Protein-Coupled Receptor Assay for human Histamine 1 Receptor (H1) (AID 2283268)
# Sequence of human Histamine 1 Receptor (H1), HRH1 (gene 3269) (P35367 whole entry, looked up): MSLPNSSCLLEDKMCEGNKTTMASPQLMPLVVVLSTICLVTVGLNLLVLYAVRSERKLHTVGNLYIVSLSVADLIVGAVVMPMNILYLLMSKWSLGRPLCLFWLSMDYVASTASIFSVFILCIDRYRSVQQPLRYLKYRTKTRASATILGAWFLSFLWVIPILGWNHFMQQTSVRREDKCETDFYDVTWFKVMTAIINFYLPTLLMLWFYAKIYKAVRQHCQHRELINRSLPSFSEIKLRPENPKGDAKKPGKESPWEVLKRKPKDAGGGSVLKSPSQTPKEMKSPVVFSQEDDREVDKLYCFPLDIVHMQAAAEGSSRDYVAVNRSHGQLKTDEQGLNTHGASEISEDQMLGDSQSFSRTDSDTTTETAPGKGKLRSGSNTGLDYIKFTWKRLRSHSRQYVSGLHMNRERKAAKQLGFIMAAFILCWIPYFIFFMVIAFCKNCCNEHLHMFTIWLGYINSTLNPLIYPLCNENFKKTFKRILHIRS
# Outline: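 Filter-based scintillation detection of radioligand binding to human H1, 1 h incubation; chemicals screened in duplicate at 25 uM, then concentration-response; signal loss relative to DMSO taken as activity.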
# [3] = biological target: human Leukotriene B4 Receptor 1 (LTB4-BLT1), LTB4R (gene 1241) (UniProt Q15722); assay: NVS_GPCR_hLTB4_BLT1: NovaScreen (NVS) G Protein-Coupled Receptor Assay for human Leukotriene B4 Receptor 1 (LTB4-BLT1) (AID 2283271)
# Outline: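 Cell-free human neutrophil receptor preparation, 1 h exposure, radioligand binding read by filter scintillation counting. Single 25 uM duplicate screen, then concentration series topping at 50 uM; binding loss scored against DMSO baseline.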
# [4] = biological target: human Neurokinin, NK2 Receptor, TACR2 (gene 6865) (UniProt P21452); assay: NVS_GPCR_hNK2: NovaScreen (NVS) G Protein-Coupled Receptor Assay for human Neurokinin, NK2 Receptor (AID 2283278);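 also: actives reduce bound radioligand signal relative to DMSO baseline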
# Sequence of human Neurokinin, NK2 Receptor, TACR2 (gene 6865) (P21452 whole entry, looked up): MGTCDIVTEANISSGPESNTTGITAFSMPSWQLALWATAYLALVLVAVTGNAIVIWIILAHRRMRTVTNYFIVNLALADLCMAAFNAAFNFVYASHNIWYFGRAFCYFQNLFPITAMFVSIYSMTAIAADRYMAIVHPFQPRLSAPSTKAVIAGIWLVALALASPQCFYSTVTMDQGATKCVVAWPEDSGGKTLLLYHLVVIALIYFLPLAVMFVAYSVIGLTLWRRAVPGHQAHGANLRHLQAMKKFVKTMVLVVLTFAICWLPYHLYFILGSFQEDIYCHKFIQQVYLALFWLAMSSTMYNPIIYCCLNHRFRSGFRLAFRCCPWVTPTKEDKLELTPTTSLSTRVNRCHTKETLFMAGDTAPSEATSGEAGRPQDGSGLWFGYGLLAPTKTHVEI
# Outline: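 Cell-free radioligand binding using receptor protein extracted from CHO cells; readings taken 4 hours after chemical dosing by filter-based scintillation counting. Primary screen ran single concentration (25 uM) in duplicate; actives followed up in concentration series, loss-of-signal versus DMSO baseline.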
# [5] = biological target: human Opioid Receptor Delta 1 (Opiate D1), OPRD1 (gene 4985) (UniProt P41143); assay: NVS_GPCR_hOpiate_D1: NovaScreen (NVS) G Protein-Coupled Receptor Assay for human Opioid Receptor Delta 1 (Opiate D1) (AID 2283280)
# Sequence of human Opioid Receptor Delta 1 (Opiate D1), OPRD1 (gene 4985) (P41143 whole entry, looked up): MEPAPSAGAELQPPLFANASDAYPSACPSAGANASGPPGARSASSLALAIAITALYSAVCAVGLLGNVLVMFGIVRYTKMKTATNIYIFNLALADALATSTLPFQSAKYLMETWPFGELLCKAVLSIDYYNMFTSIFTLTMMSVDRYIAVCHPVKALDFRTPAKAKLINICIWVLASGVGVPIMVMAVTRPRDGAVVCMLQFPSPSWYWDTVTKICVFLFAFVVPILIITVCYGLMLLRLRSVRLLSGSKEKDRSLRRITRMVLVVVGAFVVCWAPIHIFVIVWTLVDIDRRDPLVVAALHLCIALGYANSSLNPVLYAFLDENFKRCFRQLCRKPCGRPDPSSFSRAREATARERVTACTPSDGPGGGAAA
# Outline: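 Membrane preparations from CHO cells bearing the human receptor were incubated 1 h with test chemical, and bound radioligand was counted after filtration. Actives from 25 uM duplicate screening were retested in concentration-response.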
# [6] = biological target: rat Serotonin, 5-Hydroxytryptamine Receptor 1 (5HT1), Non-Selective Binding, Htr1a (gene 24473) (UniProt P19327); assay: NVS_GPCR_r5HT1_NonSelective: NovaScreen (NVS) G Protein-Coupled Receptor Assay for rat Serotonin, 5-Hydroxytryptamine Receptor 1 (5HT1), Non-Selective Binding (AID 2283286)
# Outline: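 Binding of a radioligand to rat cortex membranes is read by filtration and scintillation counting after 1 h. Compounds were screened at 25 uM in duplicate. Actives were then titrated to a top of 50 uM. DMSO is the baseline.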
# [7] = biological target: Muscarinic acetylcholine receptor M3 (Homo sapiens) (UniProt P20309); assay: NVS_GPCR_hM3: NovaScreen (NVS) G Protein-Coupled Receptor Assay for human Muscarinic, M3 Receptor (AID 2283272)
# Outline: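 Radioligand displacement binding on human M3 receptor in CHO-derived membranes, 1 h incubation, filter-based scintillation counting. Primary screen in duplicate at 25 uM; actives followed up in concentration series; loss of signal versus DMSO.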
# [8] = biological target: Muscarinic acetylcholine receptor M2 (Homo sapiens) (UniProt P08172); assay: NVS_GPCR_hM2: NovaScreen (NVS) G Protein-Coupled Receptor Assay for human Muscarinic, M2 Receptor (AID 2283273)
# Sequence of Muscarinic acetylcholine receptor M2 (Homo sapiens) (P08172 whole entry, looked up): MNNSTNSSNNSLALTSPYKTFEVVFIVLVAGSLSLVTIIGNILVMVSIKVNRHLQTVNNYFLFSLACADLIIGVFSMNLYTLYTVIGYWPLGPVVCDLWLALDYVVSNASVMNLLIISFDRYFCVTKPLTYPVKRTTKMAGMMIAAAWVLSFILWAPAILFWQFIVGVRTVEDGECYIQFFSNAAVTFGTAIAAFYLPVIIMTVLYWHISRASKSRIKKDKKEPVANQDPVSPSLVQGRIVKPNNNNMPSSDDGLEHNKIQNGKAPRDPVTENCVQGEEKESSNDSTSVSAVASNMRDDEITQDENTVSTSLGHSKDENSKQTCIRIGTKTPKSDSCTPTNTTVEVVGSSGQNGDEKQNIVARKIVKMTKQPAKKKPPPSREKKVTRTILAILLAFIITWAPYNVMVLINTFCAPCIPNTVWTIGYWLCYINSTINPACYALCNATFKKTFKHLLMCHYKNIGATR
# Outline: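 Filter-based radiodetection read bound radioligand 1 h after dosing CHO-derived membrane protein. Single-concentration duplicates (25 uM) first, then concentration-response for actives; signal loss versus DMSO scored.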
# [9] = biological target: human Orphanin, Opioid Related Nociceptin Receptor 1 (ORL1), OPRL1 (gene 4987) (UniProt P41146); assay: NVS_GPCR_hORL1: NovaScreen (NVS) G Protein-Coupled Receptor Assay for human Orphanin, Opioid Related Nociceptin Receptor 1 (ORL1) (AID 2283283)
# Sequence of human Orphanin, Opioid Related Nociceptin Receptor 1 (ORL1), OPRL1 (gene 4987) (P41146 whole entry, looked up): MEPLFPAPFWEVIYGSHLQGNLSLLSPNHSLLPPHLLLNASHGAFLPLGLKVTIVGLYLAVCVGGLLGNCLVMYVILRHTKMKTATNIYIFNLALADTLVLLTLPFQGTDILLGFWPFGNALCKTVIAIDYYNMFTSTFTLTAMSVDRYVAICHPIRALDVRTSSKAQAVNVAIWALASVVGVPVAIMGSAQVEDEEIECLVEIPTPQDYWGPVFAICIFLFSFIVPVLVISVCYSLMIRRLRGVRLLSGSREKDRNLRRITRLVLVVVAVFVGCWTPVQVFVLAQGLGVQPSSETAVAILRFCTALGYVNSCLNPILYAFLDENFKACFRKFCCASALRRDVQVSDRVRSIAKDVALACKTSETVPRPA
# Outline: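 Cell-free binding using HEK293-derived receptor protein: radioligand displacement measured by filter scintillation 1 hour after dosing. Primary testing at 25 uM in duplicate, followed by singleton concentration series up to 50 uM; DMSO served as negative control.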
# [10] = biological target: human Purinergic Receptor P2Y, P2RY1 (gene 5028) (UniProt P47900); assay: NVS_GPCR_hPY2: NovaScreen (NVS) G Protein-Coupled Receptor Assay for human Purinergic Receptor P2Y (AID 2283281)
# Sequence of human Purinergic Receptor P2Y, P2RY1 (gene 5028) (P47900 whole entry, looked up): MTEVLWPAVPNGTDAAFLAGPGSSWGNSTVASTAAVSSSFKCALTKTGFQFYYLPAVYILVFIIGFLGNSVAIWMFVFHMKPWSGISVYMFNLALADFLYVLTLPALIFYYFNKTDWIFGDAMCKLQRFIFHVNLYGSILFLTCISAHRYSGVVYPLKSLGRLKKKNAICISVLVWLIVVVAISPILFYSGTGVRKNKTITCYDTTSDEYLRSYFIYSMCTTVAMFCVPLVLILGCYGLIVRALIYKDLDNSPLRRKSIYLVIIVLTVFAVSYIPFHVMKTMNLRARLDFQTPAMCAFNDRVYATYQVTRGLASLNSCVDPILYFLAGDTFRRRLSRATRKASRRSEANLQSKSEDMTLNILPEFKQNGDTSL
# Outline: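 Filtration scintillation readout of radioligand displacement on U937 extract, measured 1 h post-dosing. Single 25 uM duplicate screen, then singleton concentration series to 50 uM for chemicals passing threshold; DMSO as baseline.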
# [11] = biological target: human Vasopressin 1A Receptor (V1A), AVPR1A (gene 552) (UniProt P37288); assay: NVS_GPCR_hV1A: NovaScreen (NVS) G Protein-Coupled Receptor Assay for human Vasopressin 1A Receptor (V1A) (AID 2283284)
# Sequence of human Vasopressin 1A Receptor (V1A), AVPR1A (gene 552) (P37288 whole entry, looked up): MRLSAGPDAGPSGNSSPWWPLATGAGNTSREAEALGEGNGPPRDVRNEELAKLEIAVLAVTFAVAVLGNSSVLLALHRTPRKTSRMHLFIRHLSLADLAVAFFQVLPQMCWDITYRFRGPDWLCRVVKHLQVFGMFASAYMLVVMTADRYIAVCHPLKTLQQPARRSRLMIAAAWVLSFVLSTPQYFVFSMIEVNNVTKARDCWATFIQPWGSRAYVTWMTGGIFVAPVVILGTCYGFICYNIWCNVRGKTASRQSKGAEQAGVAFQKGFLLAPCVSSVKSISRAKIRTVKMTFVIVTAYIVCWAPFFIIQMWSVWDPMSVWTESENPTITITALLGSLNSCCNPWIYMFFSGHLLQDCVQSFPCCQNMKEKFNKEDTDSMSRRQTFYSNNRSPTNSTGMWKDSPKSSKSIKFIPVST
# Outline: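 Single-concentration duplicate screen at 25 uM, with concentration-response follow-up (top 50 uM) for actives. The assay measured displacement of a radioligand from human platelet-derived receptor after 1.5 h, detected by filtration and scintillation counting.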
# [12] = biological target: human Endothelin Receptor Type B (ETB), EDNRB (gene 1910) (UniProt P24530); assay: NVS_GPCR_hETB: NovaScreen (NVS) G Protein-Coupled Receptor Assay for human Endothelin Receptor Type B (ETB) (AID 2283267)
# Outline: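 Filter-based scintillation readout of radioligand displacement, 4 h, using membranes from human astrocytoma cells. Actives from a 25 uM duplicate screen were retested in concentration-response (top 50 uM) relative to DMSO baseline.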
# [13] = biological target: mouse Cholecystokinin, CCK1 Receptor (CCKA), Cckar (gene 12425) (UniProt O08786); assay: NVS_GPCR_mCCKAPeripheral: NovaScreen (NVS) G Protein-Coupled Receptor Assay for mouse Cholecystokinin, CCK1 Receptor (CCKA) (AID 2283285)
# Sequence of mouse Cholecystokinin, CCK1 Receptor (CCKA), Cckar (gene 12425) (O08786 whole entry, looked up): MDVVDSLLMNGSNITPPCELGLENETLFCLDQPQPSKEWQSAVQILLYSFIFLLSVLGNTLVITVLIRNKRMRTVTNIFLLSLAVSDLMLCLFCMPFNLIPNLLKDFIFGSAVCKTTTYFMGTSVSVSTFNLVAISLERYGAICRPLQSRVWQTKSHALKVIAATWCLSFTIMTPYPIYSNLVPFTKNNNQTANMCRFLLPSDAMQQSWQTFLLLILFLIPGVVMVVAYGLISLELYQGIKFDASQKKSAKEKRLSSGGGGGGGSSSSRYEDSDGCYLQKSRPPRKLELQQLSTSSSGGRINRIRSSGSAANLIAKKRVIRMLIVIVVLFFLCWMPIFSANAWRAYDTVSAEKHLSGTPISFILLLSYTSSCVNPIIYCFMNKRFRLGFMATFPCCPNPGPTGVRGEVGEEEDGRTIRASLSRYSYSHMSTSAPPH
# Outline: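 Chemicals were first screened in duplicate at 25 uM, with those meeting threshold (e.g., 30% inhibition) retested in singleton concentration series to 50 uM maximum. Binding of radioligand to mouse pancreatic membranes was read after 2 h by filtration and scintillation counting.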
# [14] = biological target: human Endothelin Receptor Type A (ETA), EDNRA (gene 1909) (UniProt P25101); assay: NVS_GPCR_hETA: NovaScreen (NVS) G Protein-Coupled Receptor Assay for human Endothelin Receptor Type A (ETA) (AID 2283265)
# Outline: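 Binding of radioligand to membrane protein extracted from SH-SY5Y cells was read by filtration and scintillation after 3 h. Compounds were screened at 25 uM in duplicate, with hits followed up in singleton concentration series to 50 uM.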
# [15] = biological target: human Neuropeptide Receptor Y1 (NPY1), NPY1R (gene 4886) (UniProt P25929); assay: NVS_GPCR_hNPY1: NovaScreen (NVS) G Protein-Coupled Receptor Assay for human Neuropeptide Receptor Y1 (NPY1) (AID 2283276)
# Outline: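 Displacement of specific radioligand from NPY1 receptor of SK-N-MC origin, read by filtration and scintillation after 1 h. Compounds first tested at 25 uM in duplicate, then actives in concentration series; signal loss relative to DMSO.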
# [16] = biological target: human Thromboxane A2 Receptor (TXA2), TBXA2R (gene 6915) (UniProt P21731); assay: NVS_GPCR_hTXA2: NovaScreen (NVS) G Protein-Coupled Receptor Assay for human Thromboxane A2 Receptor (TXA2) (AID 2283282);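 also: actives reduce bound radioligand signal relative to DMSO baseline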
# Sequence of human Thromboxane A2 Receptor (TXA2), TBXA2R (gene 6915) (P21731 whole entry, looked up): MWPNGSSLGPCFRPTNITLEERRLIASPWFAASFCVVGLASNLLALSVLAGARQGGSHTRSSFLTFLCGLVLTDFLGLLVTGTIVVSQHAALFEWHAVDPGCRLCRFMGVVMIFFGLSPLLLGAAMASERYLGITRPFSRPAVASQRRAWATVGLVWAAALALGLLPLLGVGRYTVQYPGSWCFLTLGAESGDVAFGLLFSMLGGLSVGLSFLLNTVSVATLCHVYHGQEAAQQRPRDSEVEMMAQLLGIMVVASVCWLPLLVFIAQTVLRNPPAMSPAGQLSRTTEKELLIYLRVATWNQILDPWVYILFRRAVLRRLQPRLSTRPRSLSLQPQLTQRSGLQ
# Outline: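 Cell-free radioligand binding on membrane protein from human platelets; radioligand displacement read by filter-based scintillation counting after 1 h. Primary screen in duplicate at 25 uM, actives then run in concentration series; loss of signal versus DMSO.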
# [17] = biological target: Muscarinic acetylcholine receptor M1 (Homo sapiens) (UniProt P11229); assay: NVS_GPCR_hM1: NovaScreen (NVS) G Protein-Coupled Receptor Assay for human Muscarinic, M1 Receptor (AID 2283270)
# Outline: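 Actives from a duplicate 25 uM single-point screen were retested in concentration series. Binding measured as displacement of a radioligand from CHO-derived receptor preparation, 1 h incubation, filtration and scintillation counting, analysed as signal loss against DMSO.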
# [18] = biological target: Muscarinic acetylcholine receptor M5 (Homo sapiens) (UniProt P08912); assay: NVS_GPCR_hM5: NovaScreen (NVS) G Protein-Coupled Receptor Assay for human Muscarinic, M5 Receptor (AID 2283275)
# Sequence of Muscarinic acetylcholine receptor M5 (Homo sapiens) (P08912 whole entry, looked up): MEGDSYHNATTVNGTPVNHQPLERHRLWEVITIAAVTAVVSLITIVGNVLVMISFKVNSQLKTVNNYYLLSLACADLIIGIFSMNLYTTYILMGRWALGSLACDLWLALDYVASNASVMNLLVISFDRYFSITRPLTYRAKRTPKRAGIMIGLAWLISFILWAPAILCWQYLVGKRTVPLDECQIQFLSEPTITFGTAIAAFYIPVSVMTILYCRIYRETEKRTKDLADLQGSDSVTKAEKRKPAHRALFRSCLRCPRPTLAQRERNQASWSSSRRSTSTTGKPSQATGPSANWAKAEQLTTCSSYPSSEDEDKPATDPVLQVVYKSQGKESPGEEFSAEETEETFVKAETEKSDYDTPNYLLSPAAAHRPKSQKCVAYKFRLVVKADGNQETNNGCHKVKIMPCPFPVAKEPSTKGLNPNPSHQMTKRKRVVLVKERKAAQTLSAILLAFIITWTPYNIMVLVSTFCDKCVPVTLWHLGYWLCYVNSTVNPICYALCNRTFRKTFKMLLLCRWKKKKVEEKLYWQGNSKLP
# Outline: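 Chemicals passing a primary duplicate screen at 25 uM were run as singleton concentration series, maximum 50 uM. Displacement of a specific radioligand from CHO-extracted receptor was read by filter scintillation after 1 h, relative to DMSO.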
# [19] = biological target: Neuropeptide Y receptor type 2 (Homo sapiens) (UniProt P49146); assay: NVS_GPCR_hNPY2: NovaScreen (NVS) G Protein-Coupled Receptor Assay for human Neuropeptide Receptor Y2 (NPY2) (AID 2283277)
# Outline: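 Chemicals were first tested in duplicate at 25 uM, then actives in singleton concentration series to 50 uM. Tracer binding to SK-N-MC-derived protein measured cell-free after 1 h via filter scintillation; signal loss relative to DMSO.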
smiles,measurement,setting,value
CSc1ccc(Oc2ccc(S(N)(=O)=O)cc2CN(C)C)cc1C,AC50,[1],25 µM (active)
same,AC50,[2],19.6 µM (active)
same,outcome,[3],inactive
same,AC50,[4],6.33 µM (active)
same,AC50,[5],15 µM (active)
CC(C)(C)c1ccccc1,outcome,[6],inactive
CCc1nc(N)nc(N)c1-c1ccc(Cl)cc1,AC50,[1],5.9 µM (active)
same,outcome,[7],inactive
same,AC50,[8],13.9 µM (active)
C#CC(O)C(CC)CCCC (configuration not stated),outcome,[9],inactive
CS(=O)(=O)c1ccc([C@@H](C[C@H]2CCC(=O)C2)C(=O)Nc2cnccn2)cc1Cl,outcome,[10],inactive
NC(=Nc1ccccc1)Nc1ccccc1,AC50,[8],19.8 µM (active)
CO[C@@H]1COCC[C@@H]1N[C@@H]1CC[C@@](C(=O)N2CCc3ncc(C(F)(F)F)cc3C2)(C(C)C)C1,AC50,[8],12.3 µM (active)
same,outcome,[11],inactive
O=C(NS(=O)(=O)/C=C/c1cccs1)c1ccc(F)cc1Br,outcome,[12],inactive
same,AC50,[13],22.6 µM (active)
O=Cc1ccccc1C=O,AC50,[14],19.2 µM (active)
same,AC50,[8],17 µM (active)
same,AC50,[15],12.9 µM (active)
same,AC50,[16],16.7 µM (active)
same,AC50,[9],25 µM (active)
NCCOCCOCCN,outcome,[12],inactive
Oc1ccc(O)cc1,AC50,[15],10.8 µM (active)
same,outcome,[4],inactive
same,outcome,[11],inactive
O=C1OC(c2ccc(O)cc2)(c2ccc(O)cc2)c2ccccc21,AC50,[5],6.64 µM (active)
same,AC50,[16],0.454 µM (active)
CCCCCCCCCCCCCCOS(=O)(=O)O,AC50,[1],13.3 µM (active)
same,AC50,[2],28.1 µM (active)
same,AC50,[17],25 µM (active)
same,AC50,[7],25 µM (active)
same,AC50,[18],16.5 µM (active)
same,AC50,[4],46.3 µM (active)
same,AC50,[5],8.07 µM (active)
same,AC50,[10],10.3 µM (active)
same,AC50,[16],7.59 µM (active)
same,AC50,[9],16.3 µM (active)
O=C1CCCCC1,outcome,[19],inactive
CC(=O)OCC(COC(C)=O)OC(C)=O,AC50,[3],40.5 µM (active)
Cc1cc(SC2=C(O)C[C@@](CCc3ccc(N)cc3)(C(C)C)OC2=O)c(C(C)(C)C)cc1CO,outcome,[2],inactive
same,outcome,[17],inactive
same,outcome,[18],inactive
same,AC50,[16],0.881 µM (active)
same,outcome,[13],inactive
CC(=O)[C@@]1(O)CC[C@H]2[C@@H]3CCC4=CC(=O)CC[C@]4(C)[C@H]3CC[C@@]21C,AC50,[8],0.617 µM (active)
CCC(C)N(C)C(=O)c1cc2ccccc2c(-c2ccccc2Cl)n1 (configuration not stated),AC50,[2],15.9 µM (active)
same,AC50,[4],15.9 µM (active)
same,AC50,[16],1 µM (active)
same,outcome,[11],inactive
same,AC50,[13],10.8 µM (active)
COc1ccc(OC(F)(F)F)cc1CN[C@H]1CCCN[C@H]1c1ccccc1,AC50,[18],9.18 µM (active)
same,AC50,[4],13.5 µM (active)
